In PubChem BioAssay AID1508619 (National Center for Advancing Translational Sciences (NCATS), 2020):
Inconclusive results are not listed. A call without a number means that no potency is given here. Active and inactive are the calls of the source. The call rests on the fitted dose curve; in most records, active means well fitted inhibition curve with a large enough effect; inconclusive means small, poorly fitted or top-dose-only effect; inactive means no such curve, though single readings can be large or run the other way.

Test: Counterscreen qHTS for Identification of Calcium Integrin Binding Protein 1 (CIB1) Competitor
Details: series mostly up to 114 µM
Procedure, shortened: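 Counterscreen FP assay: CIB1-GST 1 uM in 5 mM HEPES pH 7.4, 125 mM NaCl, 5 mM CaCl2, 0.01% Tween20, with compounds up to 114 uM for 15 min, then 100 nM FITC-labelled scrambled peptide, 15 min, polarization read ex 480/em 540.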
Potency means the concentration at half of the fitted maximal effect.

Compound	Potency
CCOC(=O)c1c(-c2ccc(C)o2)csc1NC(=O)CSc1nnnn1-c1ccccc1	inactive
O=c1c2ccccc2nc2sc(NS(=O)(=O)c3ccc4c(c3)CCC4)nn12	inactive
CC(O)c1ccc(-c2ccc3ncnc(N4CCOCC4)c3c2)o1 (configuration not stated)	inactive
CN(C)c1cnc2c(O)cccc2c1	inactive
CC(OC(=O)c1ccc(S(C)(=O)=O)c([N+](=O)[O-])c1)C(=O)NC1C2CC3CC(C2)CC1C3 (configuration not stated)	inactive
Cc1ccc(C)n1-c1cccc(C(=O)O)c1	inactive
O=[N+]([O-])c1ccc(O)c2ncccc12	inactive
CCOc1ccc2nc3cc(N)ccc3c(N)c2c1	31.6 µM (active)
O=C(O)C1=NC(C(=O)O)CC(C=CN2c3cc(O)c(OC4OC(CO)C(O)C(O)C4O)cc3CC2C(=O)O)=C1 (configuration not stated)	inactive
O=C(O)Cc1ccc(CCNS(=O)(=O)c2ccc(Cl)cc2)cc1	inactive
COC(=O)c1ccc(O)c2ncc(-c3ccc(C(=O)NCCCN(C)C)cc3)cc12	inactive
CCN(CC)C(=S)SSC(=S)N(CC)CC	inactive
CN(C)CCN1C(=O)c2cccc3cc(N)cc(c23)C1=O	inactive
O=C1c2c(O)ccc(O)c2C(=O)c2c(NCCNCCO)ccc(NCCNCCO)c21	20 µM (active)
O=C1CCCC2=C1C(c1ccn[nH]1)N=C(Nc1nc3ccccc3o1)N2 (configuration not stated)	inactive
Cc1ccc(OCCn2c(CCNC(=O)c3ccsc3)nc3ccccc32)cc1	inactive

Compound	Potency
COC(=O)c1ccc(O)c2ncc(-c3ccc(C(=O)N4CCNCC4)cc3)cc12	inactive
CCCC(=O)c1cc(O)c(O)cc1O	31.6 µM (active)
Nc1ccc(O)c([N+](=O)[O-])c1	63.1 µM (active)
COc1ccc(C(=O)Nc2nc(-c3ccccc3)cs2)c(NS(=O)(=O)c2ccc(C)cc2)c1	inactive
Cc1ccc(S(=O)(=O)Nc2cnccc2C(=O)Nc2ccc(-c3nn[nH]n3)cc2)cc1	inactive
CCc1ccc(NC(=O)C(=O)NNC(=O)c2cccs2)cc1	inactive
Fc1ccc(NC(=S)Nc2nnc(-c3ccncc3)s2)cc1C(F)(F)F	inactive
CCc1oc2ccccc2c1C(=O)c1cc(Br)c(O)c(Br)c1	inactive
Cc1cc(C(C#N)c2ccc(Cl)cc2)c(Cl)cc1NC(=O)c1cc(I)cc(I)c1O (configuration not stated)	inactive
O=C(Nc1ccc(S(=O)(=O)N2CCOCC2)cc1)c1cc(Cl)ccc1NS(=O)(=O)c1ccc(Cl)s1	inactive
Cn1c(NC2=NC3(CCCC3)C3=C(CCCC3=O)N2)nc2ccccc21	inactive
NS(=O)(=O)c1ccc(Nc2nc(-c3ccccc3)cs2)cc1	44.7 µM (active)
Cn1cc(-c2[nH]c3cc(NC(=O)[C@H](N)C4CCCCC4)cc4c3c2C=NNC4=O)cn1	79.4 µM (active)
O=c1c(O)c(-c2ccc(O)c(O)c2)oc2cc(O)cc(O)c12	inactive
N#Cc1ccc(NS(=O)(=O)c2ccc(NC(=O)Cc3ccc(F)c(Cl)c3)cc2)cc1	inactive
O=c1[nH]nc(Sc2ncc([N+](=O)[O-])s2)n1-c1ccc2c(c1)OCCO2	inactive
